Compound activity from PubChem.
JMJD2A Tudor inh = JMJD2A Tudor domain (human) inhibition. AlphaScreen JMJD2A-Tudor / H3K4me3 peptide binding. Potency, µM (doses to about 114 µM), usual class: inhibitors. actives 4.4% (n = 390,000). AID 504339; also: nearly all actives have a fitted effect of over 50% in size
Six1-Eya2 blk = Six1/Eya2 interaction inhibition. Q15475+O00167. AlphaScreen GST-Six1/His-Eya2 binding, biochemical; active compounds read low. activity change, % (concentration not given with the values). actives 0.56% (n = 360,000). AID 651725; in the data active = activity change below about -65%; inconclusive = mostly about -30% to -63%
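AlphaScreen luminescence read after one hour at 37 °C in darkness. Pin-transferred compounds met GST-Six1 and His-Eya2 protein (5X stock 250 nM/500 nM) plus glutathione donor and Ni-chelate acceptor beads (5X, 50 ug/mL).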
BAZ2B block = blocks human BAZ2B. AlphaScreen BAZ2B-H3K14Ac peptide displacement. Q9UIF8. Potency, µM (series often up to 114 µM), most hits filed as inhibitors. actives 4.4% (n = 360,000); also: nearly all actives have a fitted effect of over 60% in size
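Protein-peptide AlphaScreen: BAZ2B 50 nM, b-H3K14Ac 50 nM, 1x PBS pH 7.4 + 0.01% Tween-20. Preincubation 30 min RT; cpd 30 min RT (top 110 uM); beads 20 min RT, light-protected.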
CtBP-E1A inh = CtBP/E1A binding inhibition. actives 0.49% (n = 340,000). activity change, % (no concentration beside the values). AlphaScreen GST-E1A/His-CtBP binding, 1536-well; active compounds read low. AID 651724; in the data active = activity change below about -65%; inconclusive = mostly about -30% to -63%
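GST-E1A and His-tagged CtBP (125 nM each as 5X stock) were preincubated with pin-transferred compound for 2 h at 37 °C in the dark, then glutathione donor and nickel acceptor beads were added for 1 h before AlphaScreen reading.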
HP1b binding inh = inhibitors of HP1-beta chromodomain binding to methylated histone tails. AlphaScreen HP1-beta / biotin-H3K9me3 peptide binding. P83916. actives 0.56% (n = 390,000). Potency, µM (highest dose often 114 µM), most hits filed as inhibitors. AID 540317; also: nearly all actives have a fitted effect of over 70% in size
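AlphaScreen: HP1-beta (50 nM) preformed 30 min with biotin-H3(1-18)K9me3 peptide (50 nM) in PBS pH 7.4, 0.01% Tween-20. Compound added for 30 min at RT, then streptavidin donor/nickel chelate acceptor beads (10 ug/mL) for 30 min.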
G9a block = G9a (human) methyltransferase inhibition; AID 504332; Potency, µM (top dose mostly 102 µM), hits mostly inhibitors; G9a H3K9 monomethylation, AlphaScreen, 2 h; Q96KQ7; actives 8.8% (n = 350,000); also: nearly all actives have a fitted effect of over 75% in size
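G9a (20 nM) was preincubated 15 min with compound, then reacted 2 h at room temperature with 500 nM biotin-H3K9 peptide and 20 µM SAM. Monomethyl-H3K9 detected by AlphaScreen using anti-H3K9me1 antibody.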
Hits are given with their value; n = inactive; u = inconclusive; x = not tested or not shown; [ ] = dose if it differs, or a comment. A selection: hits, their analogues and other compounds. The true share with any hit is near 10%. Unless noted, calls follow the shape of the dose curve; as a rule, active = well fitted inhibition curve with a large enough effect; inconclusive = small, poorly fitted or top-dose-only effect; inactive = no such curve, though single readings can be large or run the other way.

SMILES	JMJD2A Tudor inh	Six1-Eya2 blk	BAZ2B block	CtBP-E1A inh	HP1b binding inh	G9a block
COc1cc(/C=C/c2nc3ccccc3c(=O)n2-c2ccc(Br)c(C)c2)ccc1O	n	x	n	x	n	n
COc1ccc2[nH]cc(CCNCc3cccnc3)c2c1	n	n	u	n	n	x
O=C(c1ccc(F)cc1)N1CCC(N2CCCCCC2)CC1	u	n	50.1µM	n	u	17.8µM
CC(=O)OC1CC2C(C)(C)C(O)C=C[C@@]2(C)C2CC[C@]3(C)C(=CC(=O)OC3c3ccoc3)[C@]12C (stereo partly drawn)	x	x	x	x	x	n[2.33 µM]
COc1cc(/C=C/C(=O)c2c(O)n(CCc3ccccc3)c(=O)[nH]c2=O)ccc1O	n	n	n	n	n	44.7µM
Cc1nc2cc(F)ccc2n1C1CCN(Cc2nnnn2CCc2ccccc2)CC1	n	n	56µM	n	n	n
CCC(Oc1ccc(Cl)cc1)C(=O)OC1CC2CCC(C1)N2C (stereo not drawn)	x	x	x	x	x	n
Cc1c(N=Cc2c(O)n(CCc3ccccc3)c(=O)[nH]c2=O)c(=O)n(-c2ccccc2)n1C	n	n	n	n	n	n
O=c1cccc2n1CC1CC2CN(Cc2c(F)cccc2Cl)C1 (stereo not drawn)	56µM	n	u	n	n	45µM
Cc1ccc(-n2c(O)c(/C=N/N3CCOCC3)c(=O)[nH]c2=S)cc1	u	n	u	n	n	u
O=C(c1csnn1)N1CCC[C@@]2(CCN(Cc3ccncc3)C2)C1	x	x	x	x	x	n[12.7 µM]
COc1cc2c(c(OC)c1OC)-c1ccc(O)c(=O)cc1[C@@H](N)CC2	79.4µM	u	n	n	n	n[12.7 µM]
Cc1ccc(CC(=O)N2CCN(Cc3ccccc3)CC2)cc1	n	n	n	x	n	n
CCN1CCN(Cc2ccc(OC(F)(F)F)cc2)CC1	n	n	n	n	n	n[12.7 µM]
C=Cn1ccnc1P(=S)(c1c(C)nn(-c2ccccc2)c1C)c1nccn1C=C	n	n	n	n	n	50.1µM
COc1ccc(-n2c(O)c(/C(C)=N/Nc3ccccc3)c(=O)[nH]c2=O)cc1	n	n	n	n	n	40µM
Nc1c(C(=O)Nc2cccc(Br)c2)sc2nc3c(cc12)N1CCC3CC1	u	x	n	x	n	13µM
Cc1cc(C)cc(N2C(=O)NC(=O)/C(=C\c3cccn3-c3ccc(Cl)cc3)C2=O)c1	n	n	n	n	n	n
Cc1ccc(N)c(C(=O)c2ccccc2)c1	u	n	u	n	n	u
CCOC(=O)c1ncc2[nH]c3ccc(OCc4ccccc4)cc3c2c1COC	x	x	x	x	x	n
O=C(/C=C/c1ccccc1)NC(NC(=S)Nc1cccc2cccnc12)C(Cl)(Cl)Cl (stereo not drawn)	x	x	x	x	x	14µM
C=CCN=C=S	x	x	x	x	x	n
O=C(Cc1ccccc1)N1CCN(CCCc2ccccc2)CC1	0.316µM	n	56.2µM	n	u	u
COc1ccc(NC(=O)N2C[C@@H]3C[C@@H](C2)c2cccc(=O)n2C3)c(OC)c1	n	n	n	n	n	3.5µM
CCOC(=O)[C@]12Cc3cc(OC)ccc3[C@H]1N(Cc1ccccc1)C(=O)c1ccccc12	n	n	x	n	n	x
SMILES	JMJD2A Tudor inh	Six1-Eya2 blk	BAZ2B block	CtBP-E1A inh	HP1b binding inh	G9a block
CN1CCN(c2csc3ccc(F)cc3c2=O)CC1	n	x	n	x	n	n
CCCCCCCCCCCCCCCCOC[C@@H](COP(=O)([O-])OCC[N+](C)(C)C)OC(C)=O	x	x	x	x	x	n
CCOC(=O)c1c(C)n(Cc2ccccc2)c2ccc(O)cc12	u	n	u	n	n	31.6µM
COC(=O)c1c(C)n(Cc2ccccc2)c2ccc(O)cc12	n	n	n	n	n	8.91µM
Cc1cccc(OCC(=O)N2CCN(Cc3ccc([N+](=O)[O-])cc3)CC2)c1	10µM	n	n	n	u	n
CCOC(=O)CNC(=S)N1CC2C[C@@H](C1)Cn1c2cccc1=O	n	n	n	n	n	n
Nc1ccc(Br)cc1	n	n	x	n	n	x
CN(CC(=O)Nc1ccc(N2CCOCC2)cc1)CC(=O)Nc1cccc(C#N)c1	n	n	u	n	n	u
COc1cccc(CN2CCN(C(=O)COc3ccc4ccccc4c3)CC2)c1	n	n	n	n	n	u
CCOC(=O)c1cccc([P+](=O)O)c1	28.2µM	n	n	n	n	n
Cc1ccccc1-n1nc(C)c2c1NC(=O)CSC2c1ccccc1C(F)(F)F (stereo not drawn)	n	x	n	x	n	n
O=C1C(Cl)=CC(=Nc2ccc(O)cc2)C=C1Cl	45µM	n	32µM	n	14µM	u
Oc1ccc(C2=CCNCC2)cc1O	10µM	x	x	x	u	x
Cc1cc(C(C#N)c2ccc(Cl)cc2)c(Cl)cc1NC(=O)c1cc(I)cc(I)c1O (stereo not drawn)	50.1µM	n	44.7µM	n	n	14.1µM
COc1ccc(-c2nc(CN3C(=O)CN=C(c4ccccc4)c4cc(Cl)ccc43)c(C)o2)cc1	n	x	n	x	n	n
Cc1cc(/C=C2/C(=O)NC(=O)N(Cc3ccco3)C2=O)c(C)n1-c1ccccc1	50µM	n	u	n	71µM	10µM
OC[C@@H](O)[C@H]1O[C@@H]2OC(C(Cl)(Cl)Cl)O[C@H]2[C@H]1O (stereo partly drawn)	x	x	x	x	x	n[12.7 µM]
O=P(NS(=O)(=O)c1ccc(Br)cc1)(Oc1ccccc1)Oc1ccccc1	n	n	u	n	n	n[12.7 µM]
COc1ccc(CNCCc2ccccc2F)c(OC)c1C	17.8µM	n	u	n	u	79.4µM
CC(C)c1ccc(C(O)P(=O)(OCc2ccccc2)c2ccc(N(C)C)cc2)cc1 (stereo not drawn)	u	n	u	n	n	n
CCOc1cc(CNCCc2ccccc2F)ccc1OC	44.7µM	n	39.8µM	x	n	8.91µM
C[C@@]12CC[C@H]3[C@@H](CC[C@@H]4C[C@H]5S[C@H]5C[C@]43C)[C@H]1CC[C@H]2O	x	x	x	x	x	n[21.5 µM]
CC(C)c1ccc(N=Nc2c(O)[nH]c(=O)[nH]c2=O)cc1	u	n	n	n	n	u
O=C1NC(=S)N(c2ccc(F)cc2)C(=O)/C1=C/c1ccccc1O	n	n	n	n	n	n
CN(C)c1ccc(C(O)P(=O)(OCc2ccccc2)c2ccc(N(C)C)cc2)cc1 (stereo not drawn)	89.1µM	n	39.8µM	n	u	n[12.7 µM]
Cc1nn(C)c(C)c1P(=S)(c1c(C)nn(C)c1C)N(C)C	n	n	n	n	n	14.1µM
Nc1ccc(Oc2cccc(Oc3ccc(N)cc3)c2)cc1	u	n	40µM	n	u	45µM
